Hits are enriched below; roughly 6.5% of the tested compounds scored in any of these assays.
Giardia kill: Small Molecules that selectively kill Giardia lamblia: qHTS; activity change, % at 7.66 µM, hits read low; Giardia lamblia trophozoite viability; 0.15% of 340,000 active; in the data active means activity change below about -80%; inconclusive means between about -30% and that limit;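 further: parasites exposed to compound for two days anaerobically before the ATP read; on the % scale 0 is the no-effect control and ±100 the full control effect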
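Luminescence from cellular ATP indicates surviving trophozoites (100 cells/well) following 48 hrs anaerobic compound treatment at 37 deg C; signal develops 15-30 min at room temperature.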
HT1080 IDH1KD tx: qHTS for induction of synthetic lethality in tumor cells producing 2HG: qHTS for the HT-1080-IDH1KD cell line; HT-1080 IDH1 knockdown viability, ATP luminescence, 48 h; 2% of 360,000 active; AID 686971, 2013; Potency, µM (titrated, usually from 46.1 µM), for the others: at the highest dose activity, negative = toxicity, usual class: cytotoxic;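 further: potency means the concentration at half of the fitted maximal effect; 0% = DMSO wells and -100% = cell-free medium wells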
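HT-1080-IDH1KD cells (IDH1 knocked down), 750/well in RPMI with 5% FBS, treated with compound 48 h at 37 degrees C. Viability by CellTiter-Glo luminescence, normalised to DMSO and no-cell wells; concentration-response curves classed.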
HepG2 viability: qHTS for Inhibitors of TGF-b: Cytotox Counterscreen; HepG2 CAGA-GFP viability, ATP luminescence, 18 h; Potency, µM (doses to about 46.1 µM), for the others: at the highest dose activity change, negative = cytotoxicity, most hits filed as cytotoxic; 0.76% of 410,000 active; further: potency means the concentration at half of the fitted maximal effect
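HepG2 CAGA-GFP cells (1000/well, DMEM with 1% FBS) received compound, then TGF-beta at 500 pg/mL final, and were incubated 18 hours at 37 degrees C. Viability was read by CellTiter-Glo luminescence. Media-only wells were set as complete cell-killing and DMSO as no toxicity.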
TGFb inhibitor: qHTS for Inhibitors of TGF-b. HepG2 CAGA-GFP TGF-b/SMAD3 reporter, GFP fluorescence, 18 h; TGF-beta stimulated, 500 pg/mL final. 1.2% of 410,000 active. Potency, µM (top dose mostly 46.1 µM), without a hit: top-dose activity, negative = inhibition, most hits filed as inhibitors; further: potency means the concentration at half of the fitted maximal effect; on the % scale 0 is the no-effect control and ±100 the full control effect; nearly all actives have a fitted effect of over 65% in size
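Inhibition was scored as loss of TGF-beta-induced (500 pg/mL final, 18 hours, 37 degrees C) GFP in HEPG2 cells carrying a CAGA-GFP reporter, in DMEM with 1% FBS. Well GFP was summed per cell; Activity was normalised to unstimulated and stimulated DMSO wells, then concentration-response fitting.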
HT1080-NT tox: qHTS for induction of synthetic lethality in tumor cells producing 2HG: qHTS for the HT-1080-NT fibrosarcoma cell line. HT-1080-NT fibrosarcoma viability, CellTiter-Glo ATP luminescence, 48 h. Potency, µM (titrated, usually from 46.1 µM), for inactives: at the top dose activity, negative = less viability, hits mostly cytotoxic. 1.6% of 360,000 active. AID 686970, 2013;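 further: NT is the 2HG producing partner of a matched IDH1 knockdown line; potency means the concentration at half of the fitted maximal effect; 0% = DMSO-treated cells and -100% = media-only wells without cells; nearly all actives have a fitted effect of over 55% in size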
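Luminescent CellTiter-Glo readout after 48 hours of compound exposure at 37 degrees C defined viability of HT-1080-NT cells. Activity was normalized to DMSO wells and cell-free media wells; concentration-response curves were fitted and assigned curve classes.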
IL-1B inflam inh: qHTS for Inhibitors of Inflammasome Signaling: IL-1-beta AlphaLISA Primary Screen; THP-1 LPS/ATP IL-1B secretion, AlphaLISA, 16 h; stronger effect = lower value; activity change, % at 57.5 µM; 4.7% of 360,000 active; in the data active means activity change below about -50%; inconclusive means mostly about -30% to -49%; further: on the % scale 0 is the no-effect control and ±100 the full control effect
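THP-1 cells pretreated 1 hr with compounds (up to 57.5 uM final), then stimulated with LPS (250 ng/mL final) plus ATP (1.25 mM final); secreted IL-1B measured by AlphaLISA after 16 hr, decreased signal indicating inhibition.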
The depositor's hits bear a star; ! = not active in a repeat; [ ] = dose if it differs, or a comment. Unless noted, the call rests on the fitted dose curve; in most records, active means well fitted curve in the direction sought with a large enough effect; inconclusive means small, poorly fitted or top-dose-only effect, or another doubt; inactive means no such curve, though single readings can be large; an effect the other way counts as inactive or inconclusive.

Results for O=C1CC(c2ccccc2)CC(O)=C1C=NCCN1CCNCC1 (stereo not given) ?
Giardia kill: -21; HT1080 IDH1KD tx: -2%; HepG2 viability: 2%; TGFb inhibitor: -6%; HT1080-NT tox: 0%; IL-1B inflam inh: 3

Results for c1ccc(-c2nnc(-c3c[nH]c4ccccc34)nc2-c2ccccc2)cc1 ?
Giardia kill: -9; HT1080 IDH1KD tx: -2%; HepG2 viability: 9%; TGFb inhibitor: inconclusive; HT1080-NT tox: 2%

How did CC(C)OC(=O)c1ccc(NCc2cc(O)ccc2O)cc1 do in these assays?
Giardia kill: -9; HT1080 IDH1KD tx: 18µM*; HepG2 viability: 2%; TGFb inhibitor: inconclusive; HT1080-NT tox: 21µM*; IL-1B inflam inh: -101*

What do the screens show for `Cc1c(C(=O)Nc2ccc(-c3nnc4n3CCCCC4)cc2)oc2ccc(Br)cc12`?
Giardia kill: -8; HT1080 IDH1KD tx: -14%; HepG2 viability: -26%; TGFb inhibitor: -1%; HT1080-NT tox: -9%; IL-1B inflam inh: -65*

What do the screens show for `O=C(N/N=C/c1cc([N+](=O)[O-])ccc1O)c1c[nH]c2ccccc12`?
Giardia kill: -29; HT1080 IDH1KD tx: 15µM*; HepG2 viability: -31%; TGFb inhibitor: inconclusive; HT1080-NT tox: inconclusive; IL-1B inflam inh: 209

How did O=C1CCC/C1=c1\s/c(=C\c2cccnc2)c(=O)n1-c1ccccc1 do in these assays?
Giardia kill: 0; HT1080 IDH1KD tx: -2%; HepG2 viability: -11%; TGFb inhibitor: 11%; HT1080-NT tox: 0%; IL-1B inflam inh: -75*

Results for Cc1ccccc1Cn1c(=O)n(CC2CCC(C(=O)N3CCOCC3)CC2)c(=O)c2sccc21 (stereo not given) ?
HepG2 viability: -1%; TGFb inhibitor: 12%

What do the screens show for `Cc1ccc(Nc2ncnc3ccccc23)cc1`?
Giardia kill: -21; HT1080 IDH1KD tx: -3%; HepG2 viability: -34%; TGFb inhibitor: 1%; HT1080-NT tox: -4%; IL-1B inflam inh: -28

How did COC(=O)CNC(=O)c1cc(-c2ccncc2)nc2c(C)c(Cl)ccc12 do in these assays?
Giardia kill: -9; HT1080 IDH1KD tx: -14%; HepG2 viability: -28%; TGFb inhibitor: -16%; HT1080-NT tox: -22%; IL-1B inflam inh: -100*

What do the screens show for `CC(C)c1ccc(/C=N/Nc2ccc(C(=O)O)cc2)cc1`?
Giardia kill: 1; HT1080 IDH1KD tx: 5%; HepG2 viability: 3%; TGFb inhibitor: -1%; HT1080-NT tox: 2%; IL-1B inflam inh: 49

What do the screens show for `Cc1nnc(N2CCC(C(=O)NCc3cccc(Cl)c3)CC2)c2nn(-c3ccccc3)c(C)c12`?
HepG2 viability: -73%; TGFb inhibitor: 11µM*

Results for O=C(COC(=O)CC(c1ccccc1)c1ccccc1)Nc1cccc(F)c1 ?
Giardia kill: -11; HT1080 IDH1KD tx: 3%; HepG2 viability: 6%; TGFb inhibitor: inconclusive; HT1080-NT tox: 9%; IL-1B inflam inh: 0

How did CC(NC(=O)CN(C)CC(=O)Nc1ccc(Cl)c(C(F)(F)F)c1)c1ccccc1 (stereo not given) do in these assays?
Giardia kill: -9; HT1080 IDH1KD tx: 1%; HepG2 viability: -16%; TGFb inhibitor: -22%; HT1080-NT tox: 2%; IL-1B inflam inh: -16

What do the screens show for `COc1ccc(CCN(C)c2ncnc3sccc23)cc1OC`?
Giardia kill: -1; HT1080 IDH1KD tx: -7%; HepG2 viability: -11%; TGFb inhibitor: -17%; HT1080-NT tox: -16%; IL-1B inflam inh: -53*

What do the screens show for `CCCCC[C@@H](C)N1C[C@@H](COCc2ccccc2)Oc2cc(N3CC[C@@H](O)C3)ccc2S1(=O)=O`?
HT1080 IDH1KD tx: inconclusive; HT1080-NT tox: inconclusive; IL-1B inflam inh: -6

Results for CCc1ccc(-c2nc(SCC(=O)NC3CCS(=O)(=O)C3)n[nH]2)cc1 (stereo not given) ?
Giardia kill: -28; HT1080 IDH1KD tx: 1%; HepG2 viability: -4%; TGFb inhibitor: 1%; HT1080-NT tox: 1%; IL-1B inflam inh: 35

Results for C#CCOc1nc(C)cc(C)c1S(=O)(=O)c1ccccc1C ?
Giardia kill: -2; HT1080 IDH1KD tx: 0%; HepG2 viability: -20%; TGFb inhibitor: 0%; HT1080-NT tox: -13%; IL-1B inflam inh: -56*

How did O=C(NC(CC(=O)N1CCN(c2ccccc2)CC1)c1ccccc1)c1ccccc1 (stereo not given) do in these assays?
HT1080 IDH1KD tx: 9%; HepG2 viability: 1%; TGFb inhibitor: 8%; HT1080-NT tox: 9%; IL-1B inflam inh: -1

How did Cc1ccc(-c2nc(N/N=C/c3cccnc3)c3ccccc3n2)cc1 do in these assays?
Giardia kill: -4; HT1080 IDH1KD tx: inconclusive; HepG2 viability: 14µM*; TGFb inhibitor: inconclusive; HT1080-NT tox: 11µM*; IL-1B inflam inh: inconclusive

How did Cc1cc(NC(=O)C2CC(=O)N(c3cccc(C)c3C)C2)no1 (stereo not given) do in these assays?
Giardia kill: -20; HT1080 IDH1KD tx: 15%; HepG2 viability: 15%; TGFb inhibitor: -6%; HT1080-NT tox: 20%; IL-1B inflam inh: -7

Results for C=C1C(=O)O[C@H]2[C@H]1[C@H](OC(=O)/C(C)=C\C)C[C@]1(CO1)[C@@H]1[C@H](OC(C)=O)C=C(C)[C@]21O ?
Giardia kill: -2; HT1080 IDH1KD tx: inconclusive; HepG2 viability: 0%; TGFb inhibitor: inconclusive; HT1080-NT tox: 5%; IL-1B inflam inh: -104*

How did COCCNC(=O)CN1C(=O)/C(=C/c2ccccc2)Oc2ccc(C(C)(C)C)cc21 do in these assays?
Giardia kill: -5; HT1080 IDH1KD tx: -1%; HepG2 viability: -111%; TGFb inhibitor: inconclusive; HT1080-NT tox: 12%; IL-1B inflam inh: -53*

How did Cc1cccc(N=C2Sc3nc4c(C)c(C)ccc4cc3CN2CCN2CCOCC2)c1 do in these assays?
Giardia kill: -3; HT1080 IDH1KD tx: inconclusive; HepG2 viability: -65%; TGFb inhibitor: inconclusive; HT1080-NT tox: inconclusive; IL-1B inflam inh: -59*

Screening data: PubChem, National Center for Advancing Translational Sciences (NCATS)
